SKOV3 invasion = ovarian cancer metastasis inhibition, 3D TME model | 0.1% of 46,000 active | SKOV3ip1-GFP adhesion/invasion on 3D omental model, fluorescence | Potency, µM (titrated, usually from 45.8 µM), inactives show at the highest dose activity change, negative = inhibition, actives largely listed as inhibitors | AID 1963576;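 further: plate controls were DMSO wells for no effect and tomatine positive control wells for full effect; nearly all actives have a fitted effect of over 65% in size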
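qHTS, 4-pt dose (0.36-46 umol/L); SKOV3ip1-GFP, 1,200 cells/well, no FBS; primary omental fibroblast/mesothelial co-culture 48 h pre-grown; 2 h RT + 16 h 37 C; PBS wash, 4% PFA; GFP count 488/509 nm.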
HTT-AS act = activates huntingtin-antisense promoter activity | Potency, µM (titrated, usually from 57.5 µM), for the others: at the top dose activity change, positive = activation, usual class: activators | AID 1508624 | 0.24% of 48,000 active | HEK293 HTT-AS promoter firefly luciferase reporter, 24 h; response scale: percent change from vehicle, -100% = no light; further: nearly all actives have a fitted effect of over 55% in size
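HEK293 luciferase promoter-reporter cells (2,500/well) plated 24 h, then compounds added at up to 57.5 uM final for 24 h at 37 °C. Firefly luminescence by Dual-Glo, normalized to vehicle (0%) and zero RLU (-100%).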
S16 F2sN tox = toxic to S16 Pmp22-F2sN Schwann cells. AID 1508642. 0.48% of 43,000 active. S16 Pmp22-F2sN Schwann cells viability, CellTiter-Glo, 24 h. Potency, µM (doses to about 57.5 µM), inactives show at the top dose activity change, negative = cytotoxicity, hits mostly cytotoxic; further: on the % scale 0 is the no-effect control and ±100 the full control effect; nearly all actives have a fitted effect of over 65% in size
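Luminescence from CellTiter-Glo, read by CCD camera after a 15 min room-temperature incubation, served as the viability signal. Reporter Schwann cells (S16 Pmp22-F2sN) had been treated with pin-transferred compounds for 24 h at 37C.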
PMP22 txn prim = modulators of PMP22 gene transcription in S16 Schwann cells; 2% of 43,000 active; S16 Pmp22-F2sN Schwann cells (luciferase reporters placed in the Pmp22 gene), FLuc/NLuc coincidence luminescence, 24 h; Potency, µM (top dose mostly 57.5 µM), for the others: top-dose activity change, negative = inhibition, actives largely listed as inhibitors; active means clear falling dose curves in both reporters; inconclusive means both reporters move, but less clearly or upward; inactive means either reporter flat; the % is the NLuc reporter signal; further: on the % scale 0 is the no-effect control and ±100 the full control effect
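Schwann cells carrying the coincidence reporter were exposed to library compounds for 24 h at 37C, then lysed and read for FLuc and, after quenching, NLuc luminescence on a CCD imager.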
mTORC1 inh = mTORC1 pathway inhibition measured by phospho-rpS6; AID 493208; 0.78% of 44,000 active; Tsc2-/- p53-/- MEF, phospho-rpS6 immunofluorescence/PI, 24 h; Potency, µM (titrated, usually from 38.3 µM), without a hit: top-dose activity change, negative = inhibition, usual class: inhibitors;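 further: plate controls were DMSO for no effect and rapamycin for full effect; nearly all actives have a fitted effect of over 50% in size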
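Cell-based qHTS: Tsc2-/- p53-/- MEF, 24 h cpd, 37 °C; fix/perm, anti-phospho-S6 Alexa-488 + PI; Acumen 488 nm scan; pS6/PI ratio, % positive cells; rapamycin 7.5 nM = inhibition ref; PI count = viability.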
HTT promoter inh = inhibits huntingtin promoter activity. HEK293 HTT promoter firefly luciferase reporter, 24 h. Potency, µM (top dose mostly 57.5 µM), for inactives: at the top dose activity change, negative = inhibition, hits mostly inhibitors. 0.93% of 48,000 active. AID 1508623; further: nearly all actives have a fitted effect of over 50% in size
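HEK293 cells carrying firefly luciferase reporters were seeded at 2,500 per well in Opti-MEM and cultured for 24 h. They were then treated with compounds at up to 57.5 uM final for 24 h at 37 degrees C before Dual-Glo luminescence readout.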
Active calls of the source: *. Hits are enriched below; roughly 3.6% of the tested compounds scored in any of these assays. Unless noted, the call rests on the fitted dose curve; in most records, active means well fitted curve in the direction sought with a large enough effect; inconclusive means small, poorly fitted or top-dose-only effect, or another doubt; inactive means no such curve, though single readings can be large; an effect the other way counts as inactive or inconclusive. Potency means the concentration at half of the fitted maximal effect.

What do the screens show for `CCc1ccc(S(=O)(=O)N(C(=O)Oc2ccccc2)c2ccc3oc(C)c(C(=O)OC)c3c2)cc1`?
SKOV3 invasion: inactive; HTT-AS act: -90.7%; S16 F2sN tox: inconclusive; PMP22 txn prim: inconclusive; mTORC1 inh: inconclusive; HTT promoter inh: 7.94µM*

Results for Cc1ccc(NC(=O)C2CCCN2S(=O)(=O)c2ccc3c(c2)n(C)c(=O)c(=O)n3C)cc1 (centres undefined) ?
SKOV3 invasion: -3.7%; HTT-AS act: -6.1%; S16 F2sN tox: -0.7%; PMP22 txn prim: 7.4%; mTORC1 inh: -12.0%; HTT promoter inh: -13.6%

How did CCCCN(CC)C(=O)C1CCCN(c2ncnc3onc(C)c23)C1 (centres undefined) do in these assays?
SKOV3 invasion: 14.7%; HTT-AS act: -26.4%; S16 F2sN tox: -12.0%; PMP22 txn prim: inconclusive; mTORC1 inh: -8.1%; HTT promoter inh: inconclusive

Results for CN(c1ccccc1)S(=O)(=O)c1ccc(NC(=O)c2nc(S(C)(=O)=O)ncc2Cl)cc1 ?
SKOV3 invasion: inactive; HTT-AS act: -94.6%; S16 F2sN tox: 4.47µM*; PMP22 txn prim: 2.12µM*; mTORC1 inh: 1.17µM*; HTT promoter inh: inconclusive

Results for COc1ccc(C(=O)NCC(c2cccnc2)N2CCN(c3ccccc3OC)CC2)cc1 (centres undefined) ?
SKOV3 invasion: -2.1%; HTT-AS act: -53.0%; S16 F2sN tox: 0.6%; PMP22 txn prim: -8.0%; mTORC1 inh: -1.7%; HTT promoter inh: inconclusive

What do the screens show for `CCOc1cc(Cl)c(S(=O)(=O)n2cc(C)nc2CC)cc1Cl`?
SKOV3 invasion: inactive; HTT-AS act: -68.8%; S16 F2sN tox: inconclusive; PMP22 txn prim: inconclusive; mTORC1 inh: -1.8%; HTT promoter inh: 15.8µM*

How did COc1ccc(Nc2cc(C)nc(-n3nc(C)cc3C)n2)cc1Cl do in these assays?
SKOV3 invasion: 2.6%; HTT-AS act: -74.7%; S16 F2sN tox: inconclusive; PMP22 txn prim: 5.53µM*; mTORC1 inh: inconclusive; HTT promoter inh: 12.6µM*

How did C[C@](Cc1c[nH]c2ccccc12)(NC(=O)OC1C2CC3CC(C2)CC1C3)C(=O)NC[C@H](NC(=O)CCC(=O)O)c1ccccc1 (some centres undefined) do in these assays?
SKOV3 invasion: 2.0%; HTT-AS act: -12.4%; HTT promoter inh: 26.3%

How did Cc1ccccc1-c1noc(-c2ccc(N3CCCC3)c([N+](=O)[O-])c2)n1 do in these assays?
SKOV3 invasion: 10.6%; HTT-AS act: -76.8%; S16 F2sN tox: 19.4%; PMP22 txn prim: -2.2%; mTORC1 inh: 2.4%; HTT promoter inh: 10µM*

What do the screens show for `Cc1cccc(NC(=O)N2CCc3c(sc4c3CCCC4)C2c2ccc(F)cc2)c1` (centres undefined)?
SKOV3 invasion: 2.5%; HTT-AS act: -24.4%; S16 F2sN tox: -22.4%; PMP22 txn prim: -14.3%; mTORC1 inh: 8.2%; HTT promoter inh: inconclusive

Results for Cc1nnc(N2CCC(C(=O)NC3CCCCC3)CC2)c2nn(-c3ccc(Cl)cc3)c(C)c12 ?
SKOV3 invasion: 2.8%; HTT-AS act: -10.0%; S16 F2sN tox: -2.3%; PMP22 txn prim: -4.6%; mTORC1 inh: -7.3%; HTT promoter inh: -0.4%

Results for COc1cccc(Nc2sc(C(=O)c3ccc(Cl)cc3)c(N)c2C(=O)NCc2ccc(C)cc2)c1 ?
SKOV3 invasion: -2.8%; HTT-AS act: -37.7%; S16 F2sN tox: inconclusive; PMP22 txn prim: 8.91µM*; mTORC1 inh: inconclusive; HTT promoter inh: inconclusive

How did CCN1CCC(N(Cc2ccc3c(c2)OCO3)C(=O)Nc2ccccc2OC)CC1 do in these assays?
SKOV3 invasion: 1.0%; HTT-AS act: -8.4%; S16 F2sN tox: 0.9%; PMP22 txn prim: 8.1%; mTORC1 inh: -17.1%; HTT promoter inh: -10.6%

How did Cc1cccc(N2CCN(C(=O)Cn3c(C)c4cnn(-c5ccccc5)c(=O)c4c3C)CC2)c1C do in these assays?
SKOV3 invasion: inactive; HTT-AS act: -49.0%; S16 F2sN tox: inconclusive; PMP22 txn prim: 12.4µM*; mTORC1 inh: 5.0%; HTT promoter inh: 10µM*

High-throughput results (PubChem BioAssay)
